“And” between values parts separate entries of the source, which are not always exact repeats. Equal values may be shown once. More than one record can exist for a structure, and the calls need not agree. The source made the active and inactive calls. Rule for the calls: active = hit-call score of the fitted dose curve at least 0.9, where 1 is the maximum; inactive = score below 0.9.
Tests used:
[1] = read-out: flavin-containing dimethylaniline monooxygenases 3 (FMO3), FMO3 (gene 2328); experiment: LTEA_HepaRG_FMO3: Life Technologies and Expression Analysis (LTEA) Assay for flavin-containing dimethylaniline monooxygenases 3 (FMO3) using HepaRG (AID 2283453); details: mRNA level, 48 h; actives raise or lower the signal;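 for AC50: FMO3 transcript by TaqMan qRT-PCR normalized to ACTB GAPDH and POLR2A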
Summary of the method: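 Eight-point concentration-response in serum-free HepaRG cultures (top 100 uM, 0.5% DMSO, 48 h). Read-out: FMO3 mRNA level normalized to three endogenous control genes, fitted bidirectionally versus vehicle.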

[2] = read-out: Cytochrome P450 (CYP1A1), CYP1A1 (gene 1543); experiment: LTEA_HepaRG_CYP1A1: Life Technologies and Expression Analysis (LTEA) Assay for Cytochrome P450 (CYP1A1) using HepaRG (AID 2283454); details: mRNA level, 48 h; actives raise or lower the signal
Summary of the method: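 Differentiated human HepaRG cells, after 48 h plating, exposed in duplicate for 48 h in serum-free induction medium to 8 half-log concentrations up to 100 uM in 0.5% DMSO. CYP1A1 mRNA by qRT-PCR, normalized to ACTB/GAPDH/POLR2A; bidirectional fit versus DMSO.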

[3] = read-out: CFLAR gene, CFLAR (gene 8837); experiment: LTEA_HepaRG_CFLAR: Life Technologies and Expression Analysis (LTEA) Assay for CFLAR gene using HepaRG (AID 2283455); details: mRNA level, 48 h; actives raise or lower the signal
Summary of the method: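 Gain- or loss-of-signal changes in CFLAR transcript were fitted bidirectionally relative to 0.5% DMSO. Cells (HepaRG, duplicate wells) were dosed for 48 h across eight half-log concentrations topping at 100 uM; quantitation by TaqMan qRT-PCR.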

[4] = read-out: Forkhead box O1 (FOXO1), FOXO1 (gene 2308); experiment: LTEA_HepaRG_FOXO1: Life Technologies and Expression Analysis (LTEA) Assay for Forkhead box O1 (FOXO1) using HepaRG (AID 2283456); details: mRNA level, 48 h; actives raise or lower the signal
Summary of the method: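 Using one lot of HepaRG hepatic cells kept in 0.5% DMSO, the team applied test chemicals in duplicate, half-log dilutions from 100 uM, for 48 h. Expression, normalised to ACTB/GAPDH/POLR2A, was compared with vehicle in either direction.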

[5] = read-out: growth arrest and DNA damage 45 (GADD45A), GADD45A (gene 1647); experiment: LTEA_HepaRG_GADD45A: Life Technologies and Expression Analysis (LTEA) Assay for growth arrest and DNA damage 45 (GADD45A) using HepaRG (AID 2283458); details: mRNA level, 48 h; actives raise or lower the signal
Summary of the method: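 HepaRG, 48 h exposure, 8 conc. (top 100 uM, half-log steps), 0.5% DMSO vehicle, duplicates. Read-out: qRT-PCR mRNA level, housekeeping-normalized (ACTB/GAPDH/POLR2A). Curves fit bidirectionally vs DMSO baseline.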

[6] = read-out: Forkhead box O3 (FOXO3), FOXO3 (gene 2309); experiment: LTEA_HepaRG_FOXO3: Life Technologies and Expression Analysis (LTEA) Assay for Forkhead box O3 (FOXO3) using HepaRG (AID 2283459); details: mRNA level, 48 h; actives raise or lower the signal
Summary of the method: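 Gene-expression endpoint: FOXO3 transcript level by qRT-PCR in HepaRG cultures treated 48 h with chemicals up to 100 uM (half-log, 0.5% DMSO vehicle).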

[7] = read-out: ABC Transporter (ABCB1), ABCB1 (gene 5243); experiment: LTEA_HepaRG_ABCB1: Life Technologies and Expression Analysis (LTEA) Assay for ABC Transporter (ABCB1) using HepaRG (AID 2283460); details: mRNA level, 48 h; actives raise or lower the signal
Summary of the method: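 Human liver HepaRG line treated 48 h with up to 100 uM compound (eight half-log points, 0.5% DMSO); ABCB1 mRNA change fitted bidirectionally against DMSO controls.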

[8] = read-out: growth arrest and DNA damage 45 (GADD45B), GADD45B (gene 4616); experiment: LTEA_HepaRG_GADD45B: Life Technologies and Expression Analysis (LTEA) Assay for growth arrest and DNA damage 45 (GADD45B) using HepaRG (AID 2283461); details: mRNA level, 48 h; actives raise or lower the signal
Summary of the method: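 Differentiated human HepaRG cells in serum-free induction medium exposed 48 h in duplicate to eight concentrations, top 100 uM, half-log steps, 0.5% DMSO. GADD45B mRNA by TaqMan qRT-PCR, normalized to ACTB, GAPDH, POLR2A; bidirectional fit versus DMSO.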

[9] = read-out: ABC Transporter (ABCC3), ABCC3 (gene 8714); experiment: LTEA_HepaRG_ABCC3: Life Technologies and Expression Analysis (LTEA) Assay for ABC Transporter (ABCC3) using HepaRG (AID 2283462); details: mRNA level, 48 h; actives raise or lower the signal
Summary of the method: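 Differentiated human HepaRG cells exposed 48 h in serum-free induction medium, 0.5% DMSO vehicle, 8-point half-log series to 100 uM in duplicate. ABCC3 mRNA by qRT-PCR, normalised to ACTB, GAPDH, POLR2A; bidirectional fit vs DMSO.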

[10] = read-out: ABC Transporter (ABCB11), ABCB11 (gene 8647); experiment: LTEA_HepaRG_ABCB11: Life Technologies and Expression Analysis (LTEA) Assay for ABC Transporter (ABCB11) using HepaRG (AID 2283463); details: mRNA level, 48 h; actives raise or lower the signal
Summary of the method: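 Using HepaRG cultures held in 0.5% DMSO, chemicals were tested at half-log dilutions from 100 uM for 48 h. Induction or suppression of ABCB11 mRNA, normalized to ACTB, GAPDH and POLR2A, was fitted bidirectionally against vehicle.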

[11] = read-out: ABC Transporter (ABCC2), ABCC2 (gene 1244); experiment: LTEA_HepaRG_ABCC2: Life Technologies and Expression Analysis (LTEA) Assay for ABC Transporter (ABCC2) using HepaRG (AID 2283464); details: mRNA level, 48 h; actives raise or lower the signal
Summary of the method: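 Differentiated HepaRG cells in serum-free induction medium exposed 48 h to eight half-log concentrations up to 100 uM, 0.5% DMSO, in duplicate. ABCC2 mRNA measured by qRT-PCR (TaqMan, Fluidigm), normalized to ACTB, GAPDH and POLR2A. Fitted in both directions against DMSO.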

[12] = read-out: Broad substrate specificity ATP-binding cassette transporter ABCG2 (Homo sapiens) (UniProt Q9UNQ0); experiment: LTEA_HepaRG_ABCG2: Life Technologies and Expression Analysis (LTEA) Assay for ABC Transporter (ABCG2) using HepaRG (AID 2283465); details: mRNA level, 48 h; actives raise or lower the signal
Summary of the method: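 Gene expression of ABCG2 in HepaRG liver cells is quantified by qRT-PCR following 48 h exposure across an eight-point series topping at 100 uM. Values come from bidirectional fitting relative to DMSO vehicle.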

[13] = read-out: ATP-citrate lyase (ACLY), ACLY (gene 47); experiment: LTEA_HepaRG_ACLY: Life Technologies and Expression Analysis (LTEA) Assay for ATP-citrate lyase (ACLY) using HepaRG (AID 2283466); details: mRNA level, 48 h; actives raise or lower the signal
Summary of the method: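 ACLY expression changes in human HepaRG liver cells are quantified by qRT-PCR after 48 h exposure to test chemicals (maximum 100 uM, half-log steps). Values are fitted in both directions relative to 0.5% DMSO vehicle.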

[14] = read-out: Alkaline Phosphatase, Placental (ALPP) gene, ALPP (gene 250); experiment: LTEA_HepaRG_ALPP: Life Technologies and Expression Analysis (LTEA) Assay for Alkaline Phosphatase, Placental (ALPP) gene using HepaRG (AID 2283468); details: mRNA level, 48 h; actives raise or lower the signal
Summary of the method: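 HepaRG cells plated 48 h, then exposed in duplicate for 48 h in serum-free induction medium to 8-point half-log series from 100 uM in 0.5% DMSO. ALPP mRNA by TaqMan qRT-PCR, normalized to ACTB/GAPDH/POLR2A; bidirectional fit versus DMSO.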

[15] = read-out: Bcl-2 (BAD) gene, BAD (gene 572); experiment: LTEA_HepaRG_BAD: Life Technologies and Expression Analysis (LTEA) Assay for Bcl-2 (BAD) gene using HepaRG (AID 2283469); details: mRNA level, 48 h; actives raise or lower the signal
Summary of the method: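 Activity values reflect up- or down-regulation of BAD mRNA in human HepaRG hepatic cells treated 48 h in serum-free medium, with eight-point half-log dosing capped at 100 uM and 0.5% DMSO vehicle.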

[16] = read-out: Bcl-2 (BAX) gene, BAX (gene 581); experiment: LTEA_HepaRG_BAX: Life Technologies and Expression Analysis (LTEA) Assay for Bcl-2 (BAX) gene using HepaRG (AID 2283470); details: mRNA level, 48 h; actives raise or lower the signal
Summary of the method: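 qRT-PCR read-out of BAX mRNA, normalized to three housekeeping genes, after 48 h chemical exposure of human HepaRG cells in serum-free induction medium; eight-point half-log series, top 100 uM, 0.5% DMSO vehicle; bidirectional fit versus DMSO.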

[17] = read-out: adenosine kinase (ADK) gene, ADK (gene 132); experiment: LTEA_HepaRG_ADK: Life Technologies and Expression Analysis (LTEA) Assay for adenosine kinase (ADK) gene using HepaRG (AID 2283471); details: mRNA level, 48 h; actives raise or lower the signal
Summary of the method: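 Following 48 h exposure of HepaRG cells in 0.5% DMSO (top concentration 100 uM, duplicate wells), ADK mRNA induction or suppression was measured by qRT-PCR, normalised to ACTB/GAPDH/POLR2A, and fitted bidirectionally relative to vehicle.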

[18] = read-out: Alpha-fetoprotein (AFP) gene, AFP (gene 174); experiment: LTEA_HepaRG_AFP: Life Technologies and Expression Analysis (LTEA) Assay for Alpha-fetoprotein (AFP) gene using HepaRG (AID 2283472); details: mRNA level, 48 h; actives raise or lower the signal
Summary of the method: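 qRT-PCR (Fluidigm TaqMan) readout of AFP transcript, normalized to three housekeeping genes, fitted bidirectionally against 0.5% DMSO baseline. HepaRG cells received chemicals for 48 h in serum-free induction medium, top concentration 100 uM, half-log steps.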

[19] = CEETOX_H295R_TESTO: CeeTox H295R High-throughput Steroidogenesis Assay for Testosterone (TESTO) (AID 2283457); details: actives raise or lower the signal
Summary of the method: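 H295R adrenal cells, passage ≤10, exposed to chemicals for 48 h. Testosterone in medium measured by MTBE extraction and HPLC-MS/MS against a 7-point standard curve. Bidirectional fit versus DMSO; MTT viability checked in the same wells.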

Measured: AC50

Broad substrate specificity ATP-binding cassette transporter ABCG2 (Homo sapiens), sequence (Q9UNQ0 whole entry, looked up): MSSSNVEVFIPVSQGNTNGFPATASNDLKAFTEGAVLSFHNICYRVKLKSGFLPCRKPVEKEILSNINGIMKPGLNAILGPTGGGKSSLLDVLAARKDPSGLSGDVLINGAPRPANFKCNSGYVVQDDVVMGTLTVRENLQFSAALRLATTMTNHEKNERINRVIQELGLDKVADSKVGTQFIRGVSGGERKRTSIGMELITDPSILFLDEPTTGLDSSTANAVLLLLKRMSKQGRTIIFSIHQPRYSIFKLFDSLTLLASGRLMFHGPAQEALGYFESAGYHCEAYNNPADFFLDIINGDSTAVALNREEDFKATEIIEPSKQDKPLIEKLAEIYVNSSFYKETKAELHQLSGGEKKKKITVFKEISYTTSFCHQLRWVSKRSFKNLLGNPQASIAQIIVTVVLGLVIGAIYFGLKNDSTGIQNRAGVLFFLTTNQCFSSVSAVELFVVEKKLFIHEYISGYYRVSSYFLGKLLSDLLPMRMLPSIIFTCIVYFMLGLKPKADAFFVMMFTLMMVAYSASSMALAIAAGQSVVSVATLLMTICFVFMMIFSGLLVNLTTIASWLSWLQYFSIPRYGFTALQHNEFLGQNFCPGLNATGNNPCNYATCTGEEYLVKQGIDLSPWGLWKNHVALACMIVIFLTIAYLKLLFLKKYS

CC(C)(C)C(O)C(Oc1ccc(Cl)cc1)n1cncn1 (stereo unspecified)
inactive: [1] | [3] | [4] | [5] | [6] | [8] | [9] | [10] | [11] | [12] | [14] | [15] | [16] | [17]
active: [2] 23.1 µM and 18.4 µM and 22 µM | [7] 4.64 µM and 7.44 µM and 3.5 µM | [10] 9.92 µM | [11] 2.47 µM | [13] 73.6 µM and 50 µM and 34.1 µM | [18] 4.76 µM and 9.92 µM and 50 µM

C[C@H]1[C@H](c2ccc(Cl)cc2)SC(=O)N1C(=O)NC1CCCCC1
active: [1] 75 µM | [2] 14.9 µM | [4] 83.2 µM | [5] 75.8 µM | [7] 32.8 µM | [8] 82.2 µM | [10] 76.5 µM | [12] 39.7 µM | [13] 79.7 µM | [14] 32.1 µM | [16] 77.2 µM | [18] 36.7 µM
inactive: [3] | [19] | [6] | [9] | [11] | [15] | [17]

Oc1cc(Cl)ccc1Oc1ccc(Cl)cc1Cl
inactive: [1] | [3] | [4] | [5] | [6] | [7] | [8] | [9] | [10] | [11] | [12] | [13] | [14] | [15] | [16] | [17] | [18]
active: [1] 85.1 µM | [2] 77.3 µM and 88.3 µM and 79.3 µM | [5] 10.1 µM | [6] 0.067 µM | [10] 73.3 µM and 75.5 µM | [18] 51 µM

O=C(O)C(F)(F)C(F)(F)C(F)(F)C(F)(F)C(F)(F)C(F)(F)C(F)(F)F
inactive: [1] | [2] | [3] | [4] | [5] | [6] | [7] | [8] | [9] | [10] | [11] | [12] | [13] | [14] | [15] | [16] | [17] | [18]
active: [4] 50 µM | [14] 9.92 µM

CCCN(CCC)c1c([N+](=O)[O-])cc(C(F)(F)F)cc1[N+](=O)[O-]
active: [2] 50 µM
inactive: all other assays above
